Source: the supplement of paper PMC6555819

Columns and labels:
Assay in all cases: PBM binding z-score (relative to random genomic background probes); higher = stronger binding; sequences stand for … in GC…GCGATTGACAGCGTAGAATGAAGG
[1] = tested on: FXR:RXRa (NR concentration 270 nM, RXRa partner concentration 90 nM)
Procedure, shortened: (§1)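 Probes were double-stranded and carried 34-nt variable regions with direct-repeat seeds, single-nucleotide variants, half-site ablations and random human genomic background sequences, printed on custom Agilent 4×180K protein-binding microarrays. Arrays were incubated 1 h with ligand-free nuclear receptor dimers in PBS pH 7.4, 2% milk, 0.02% Triton X-100, 1 mM DTT, 0.2 mg/mL BSA and 0.4 mg/ml salmon testes DNA. Antibodies against each partner (one per run) detected binding, and scanned fluorescence was regression-normalized. Binding z-scores use the random background probes as reference.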

[2] = tested on: LXRa:RXRa (NR concentration 270 nM, RXRa partner concentration 90 nM)
Procedure, shortened: as §1

[3] = tested on: LXRa homodimer (NR concentration 270 nM)
Procedure, shortened: as §1

[4] = tested on: LXRb:RXRa (NR concentration 270 nM, RXRa partner concentration 90 nM)
Procedure, shortened: as §1

[5] = tested on: LXRb homodimer (NR concentration 270 nM)
Procedure, shortened: as §1

[6] = tested on: PPARa:RXRa (NR concentration 270 nM, RXRa partner concentration 90 nM)
Procedure, shortened: as §1

[7] = tested on: PPARg:RXRa (NR concentration 180 nM, RXRa partner concentration 90 nM)
Procedure, shortened: as §1

[8] = tested on: PPARg:RXRa 270nM:90nM, anti-RXR (NR concentration 270 nM, RXRa partner concentration 90 nM)
Procedure, shortened: as §1

[9] = tested on: PPARg:RXRa 30nM:10nM, anti-RXR (NR concentration 30 nM, RXRa partner concentration 10 nM)
Procedure, shortened: as §1

[10] = tested on: PPARg:RXRa 90nM:30nM, anti-RXR (NR concentration 90 nM, RXRa partner concentration 30 nM)
Procedure, shortened: as §1

[11] = tested on: PPARg:RXRa DBDmut IVT, anti-RXR (DBD mutation: RXRa K156A/R161A, NR concentration 270 nM, RXRa partner concentration 90 nM)
Procedure, shortened: as §1

[12] = tested on: PPARg:RXRa IVT, anti-PPARg (NR concentration 270 nM, RXRa partner concentration 90 nM)
Procedure, shortened: as §1

[13] = tested on: PPARg DBDmut:RXRa IVT, anti-PPARg (DBD mutation: PPARg1 K132A/R137A, NR concentration 270 nM, RXRa partner concentration 90 nM)
Procedure, shortened: as §1

[14] = tested on: PPARg DBDmut IVT, anti-PPARg (DBD mutation: PPARg1 K132A/R137A, NR concentration 270 nM)
Procedure, shortened: as §1

[15] = tested on: PPARg homodimer (NR concentration 180 nM)
Procedure, shortened: as §1

[16] = tested on: PXR:RXRa (NR concentration 270 nM, RXRa partner concentration 90 nM)
Procedure, shortened: as §1

[17] = tested on: PXR homodimer (NR concentration 270 nM)
Procedure, shortened: as §1

[18] = tested on: RARa:RXR (NR concentration 270 nM, RXRa partner concentration 90 nM)
Procedure, shortened: as §1

[19] = tested on: RARa homodimer (NR concentration 270 nM)
Procedure, shortened: as §1

[20] = tested on: RARb:RXRa (NR concentration 270 nM, RXRa partner concentration 90 nM)
Procedure, shortened: as §1

Sequence | PBM binding z-score [1] | PBM binding z-score [2] | PBM binding z-score [3] | PBM binding z-score [4] | PBM binding z-score [5] | PBM binding z-score [6] | PBM binding z-score [7] | PBM binding z-score [8] | PBM binding z-score [9] | PBM binding z-score [10] | PBM binding z-score [11] | PBM binding z-score [12] | PBM binding z-score [13] | PBM binding z-score [14] | PBM binding z-score [15] | PBM binding z-score [16] | PBM binding z-score [17] | PBM binding z-score [18] | PBM binding z-score [19] | PBM binding z-score [20]
GCGGCTAGGTCAGGTTGGTCAGCTAACGGGTACG | 1.14 | 0.573 | -0.172 | 0.648 | -0.613 | 1.33 | 0.166 | 0.609 | -0.687 | 0.275 | 1.28 | 1.36 | -1.08 | -0.633 | 0.749 | 0.325 | -0.293 | 0.825 | -0.0979 | 3.26
CGTCCAAGGTCAGAGAGGTCAGTGCATGCCGAGT | 5.87 | 4.93 | 3.33 | 4.41 | 0.554 | 4.76 | 3.48 | 4.37 | 0.807 | 2.76 | 3.03 | 3.39 | -0.458 | -1.04 | 4.89 | 5.91 | 11.5 | 5.08 | 1.45 | 5.17
TCTTGCAGATCAACAGGAGGTTAAGAAAGATCGA | -0.0407 | 0.769 | 0.0202 | 0.679 | -0.645 | 1.11 | -0.141 | 0.718 | 1.89 | 1.63 | 0.996 | 0.188 | 0.472 | 0.407 | -0.378 | 0.713 | -0.172 | 0.812 | -0.193 | 0.489
AGAACGGGGGCACGCTGAGTTGATAGCAGAGTAG | 2.62 | 2.67 | 0.116 | 4.87 | 6.59 | 4.42 | 4.48 | 4.86 | 2.39 | 4.05 | 4.63 | 6.15 | 9.13 | 9.69 | 2.35 | 3.72 | 1.03 | 2.98 | 0.451 | 3.1
TGAATGAGCTTAAAGATCAGGGAACGTGGCGTCG | -0.0785 | -0.405 | -0.642 | -0.65 | -0.626 | -0.428 | 0.39 | 0.417 | -0.0177 | 0.152 | -0.909 | -0.722 | -0.0715 | -0.43 | -0.49 | -0.508 | -0.697 | -0.284 | -0.372 | -0.351
CAGCCTAGGTCAGGGCCAGTGTAGGAGGAACGTT | 1.51 | 1.17 | -0.646 | 0.424 | -1.41 | 2.1 | 0.721 | 0.845 | -0.701 | -0.0334 | 1.13 | 1.58 | -0.0989 | -1.49 | 0.588 | 0.476 | -0.524 | 1.01 | -0.522 | 3.5
